Normalized B-score (activity score, 25-100; higher = stronger inhibition) data for 67 compounds are collected here from PubChem BioAssay AID588511 (Johns Hopkins Ion Channel Center, 2011).

About 3,600 (1.2%) of roughly 310,000 compounds were called active.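 How the source made its calls: active means ratio plate-corrected score three or more library SD toward inhibition, starting fluorescence score within five deviations; inactive means the rest.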 Shown is part of a subset that was picked to be rich in actives.

Chain of Anoctamin-1 (Mus musculus) (Q8BHY3 whole entry, looked up): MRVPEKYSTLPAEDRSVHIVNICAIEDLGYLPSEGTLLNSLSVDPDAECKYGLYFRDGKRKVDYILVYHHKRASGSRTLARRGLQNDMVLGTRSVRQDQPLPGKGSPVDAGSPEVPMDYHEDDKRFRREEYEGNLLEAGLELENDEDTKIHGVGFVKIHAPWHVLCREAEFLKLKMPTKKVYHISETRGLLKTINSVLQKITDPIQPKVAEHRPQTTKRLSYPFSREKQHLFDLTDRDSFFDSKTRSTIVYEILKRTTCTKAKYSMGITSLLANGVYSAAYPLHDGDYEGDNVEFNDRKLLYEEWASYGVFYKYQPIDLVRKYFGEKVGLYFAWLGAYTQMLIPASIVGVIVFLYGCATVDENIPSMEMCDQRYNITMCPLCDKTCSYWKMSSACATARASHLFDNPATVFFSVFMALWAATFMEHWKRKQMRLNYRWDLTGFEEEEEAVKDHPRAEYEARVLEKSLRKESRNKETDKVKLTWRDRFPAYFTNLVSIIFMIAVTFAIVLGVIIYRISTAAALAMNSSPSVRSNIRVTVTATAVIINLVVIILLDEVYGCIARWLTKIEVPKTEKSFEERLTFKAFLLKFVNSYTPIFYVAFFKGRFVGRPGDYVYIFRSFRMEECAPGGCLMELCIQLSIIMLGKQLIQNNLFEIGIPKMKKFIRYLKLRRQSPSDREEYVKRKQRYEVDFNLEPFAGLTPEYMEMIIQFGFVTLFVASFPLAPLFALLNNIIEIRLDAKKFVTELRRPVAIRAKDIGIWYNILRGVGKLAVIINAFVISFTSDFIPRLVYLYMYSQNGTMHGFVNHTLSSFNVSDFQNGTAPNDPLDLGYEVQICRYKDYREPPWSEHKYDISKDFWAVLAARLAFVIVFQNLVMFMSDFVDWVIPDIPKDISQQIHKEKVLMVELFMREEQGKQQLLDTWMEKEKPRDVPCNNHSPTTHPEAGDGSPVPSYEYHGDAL

This experiment concerns the target Anoctamin-1 (Mus musculus) (UniProt Q8BHY3). Put plainly: TMEM16A chloride channel inhibitors, primary screen, cell-based, HTS (AID 588511).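 On Normalized B-score (activity score, 25-100; higher = stronger inhibition): score derived from kinetic fluorescence span divided by baseline fluorescence per well.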 Particulars: HEK293 TMEM16A/YFP iodide influx fluorescence, ionomycin; at 10 µM.
Consider `CCSc1nsc(NC(=O)Nc2ccccc2OC)n1`, for which the normalized B-score (activity score, 25-100; higher = stronger inhibition) result is “inactive”.

Consider `NC(=O)c1c(NC(=O)c2ccccc2)sc2c1CCCC2`, for which the normalized B-score (activity score, 25-100; higher = stronger inhibition) entry was “inactive”.

With `COc1ccc(OC)c(NC(=O)CN(C)CCOc2ccc(Br)cc2)c1`, the normalized B-score (activity score, 25-100; higher = stronger inhibition) entry was “inactive”.

As for `CO[C@@H]1[C@@H](OC(N)=O)[C@@H](O)C(Oc2ccc3c(O)c(NC(=O)c4ccc(O)c(CC=C(C)C)c4)c(=O)oc3c2C)OC1(C)C` (some centres not stated), the normalized B-score (activity score, 25-100; higher = stronger inhibition) entry was “inactive”.

As for `COc1cc(CC(=O)Nc2nc(-c3ccc(F)c(F)c3)cs2)cc(OC)c1OC`, the normalized B-score (activity score, 25-100; higher = stronger inhibition) was 25 (active).

As for `Cc1ccc(C2(C(F)(F)F)N=C3Sc4cc(C)cc(C)c4N3C(=O)N2)cc1` (configuration not stated), the normalized B-score (activity score, 25-100; higher = stronger inhibition) entry is “inactive”.

`COc1cc(OC)cc(C(=O)NNC(=O)CNC(=O)c2ccc(Br)o2)c1`: the normalized B-score (activity score, 25-100; higher = stronger inhibition) result is “inactive”.

Take `COc1ccc(CCC(=O)c2ccc(OC)cc2)cc1`: the normalized B-score (activity score, 25-100; higher = stronger inhibition) is 100 (active).

As to `COc1ccc(CCNc2cc(C)nc3c(-c4ccc(Cl)cc4)c(C)nn23)cc1OC`, the normalized B-score (activity score, 25-100; higher = stronger inhibition) result was “inactive”.

As to `CCOC(=O)c1ccc(NC(=O)c2cccnc2)cc1`, the normalized B-score (activity score, 25-100; higher = stronger inhibition) result is “inactive”.

As for `Oc1ccccc1N1CCN(c2ncnc3sc(-c4ccccc4)cc23)CC1`, the normalized B-score (activity score, 25-100; higher = stronger inhibition) result is “inactive”.

Regarding `CCOc1ccc(/C=C/C(=O)OCC(=O)c2ccccc2OC)cc1OC`, the normalized B-score (activity score, 25-100; higher = stronger inhibition) entry is “inactive”.

Turning to `CCCCCCOC(=O)NCC(O)c1ccccc1` (configuration not stated), the normalized B-score (activity score, 25-100; higher = stronger inhibition) entry is “inactive”.

For the compound `O=C(NCCc1ccc2c(c1)OCCO2)c1cc2ccccc2o1`, the normalized B-score (activity score, 25-100; higher = stronger inhibition) was 100 (active).

Consider `COc1ccccc1-n1c(SCC(=O)Nc2cccc(C(=O)O)c2)nnc1-c1ccccc1O`, for which the normalized B-score (activity score, 25-100; higher = stronger inhibition) entry is “inactive”.

`Cc1c(C)c2c(OCC(=O)N[C@@H](C(=O)O)c3ccccc3)cc3c(c2oc1=O)CCC(C)(C)O3`: the normalized B-score (activity score, 25-100; higher = stronger inhibition) is 100 (active).

On to `Cc1ccc(SCC(=O)c2cc(C)c(OC(=S)N(C)C)c(C)c2)cc1`, for which the normalized B-score (activity score, 25-100; higher = stronger inhibition) was 100 (active).

Consider `Cc1cc(C)cc(NC(=O)Cn2cnc3c(nnn3Cc3ccc(F)cc3)c2=O)c1`, for which the normalized B-score (activity score, 25-100; higher = stronger inhibition) entry is “inactive”.

`COC(=O)c1cc(OCC(=O)NC2CCCc3ccccc32)cc(C(=O)OC)c1` (configuration not stated): the normalized B-score (activity score, 25-100; higher = stronger inhibition) result is “inactive”.

In the case of `O=C(Nc1ccccc1F)c1ccccc1-c1ccccc1`, the normalized B-score (activity score, 25-100; higher = stronger inhibition) entry was “inactive”.

On to `COc1cccc(OC)c1C(=O)Nc1sc2c(c1C(N)=O)CCCC2`, for which the normalized B-score (activity score, 25-100; higher = stronger inhibition) result was “inactive”.

As to `Fc1cc(F)c2nc(N3CCOCC3)sc2c1`, the normalized B-score (activity score, 25-100; higher = stronger inhibition) result is “inactive”.

`O=C(NCc1ccccn1)C1CCN(S(=O)(=O)c2ccc(Br)cc2)CC1`: the normalized B-score (activity score, 25-100; higher = stronger inhibition) result was “inactive”.

On to `COc1cccc(C(O)c2nc3ccccc3n2C)c1` (configuration not stated), for which the normalized B-score (activity score, 25-100; higher = stronger inhibition) entry is “inactive”.

For the compound `NC(=O)c1c(Nc2nc3c(F)cccc3s2)sc2c1CCCC2`, the normalized B-score (activity score, 25-100; higher = stronger inhibition) was 25 (active).

Regarding `O=C(CN1C(=O)/C(=C\c2ccc(C(F)(F)F)cc2)Sc2ccccc21)NCc1ccco1`, the normalized B-score (activity score, 25-100; higher = stronger inhibition) result is “inactive”.

With `CC(Sc1nnc(Cc2ccc([N+](=O)[O-])cc2)o1)C(N)=O` (configuration not stated), the normalized B-score (activity score, 25-100; higher = stronger inhibition) entry is “inactive”.

In the case of `Cc1ccc(NC(=O)C2CC2c2ccccc2)cc1` (configuration not stated), the normalized B-score (activity score, 25-100; higher = stronger inhibition) result was “inactive”.

As to `CNC(=O)c1[nH]cnc1C(=O)N[C@@H](CC(C)C)C(=O)OCc1ccccc1`, the normalized B-score (activity score, 25-100; higher = stronger inhibition) is 25 (active).

In the case of `CCn1ccnc1CN(C)C(=O)c1cc(COc2ccc(-n3cncn3)cc2)on1`, the normalized B-score (activity score, 25-100; higher = stronger inhibition) entry was “inactive”.

Turning to `CC(C)(C)c1cc(NC(=O)NN2CCOCC2)nn1-c1c(Cl)cc(Cl)cc1Cl`, the normalized B-score (activity score, 25-100; higher = stronger inhibition) entry is “inactive”.

For `CCCc1nc(SCC(=O)N2CCCC2)c2c(=O)n(C)c(=O)n(C)c2n1`, the normalized B-score (activity score, 25-100; higher = stronger inhibition) entry was “inactive”.

For `Cc1ccc(S(=O)(=O)NC2CCCCCC2)cc1C(N)=O`, the normalized B-score (activity score, 25-100; higher = stronger inhibition) entry was “inactive”.

Consider `COc1cccc(-n2c(SCC(=O)NC3CCCCC3)nc3n[nH]c(C)c3c2=N)c1`, for which the normalized B-score (activity score, 25-100; higher = stronger inhibition) result was “inactive”.

With `O=C(NCCCN1CCCC1=O)C(=O)NCC1OCCN1S(=O)(=O)c1ccc(Br)cc1` (configuration not stated), the normalized B-score (activity score, 25-100; higher = stronger inhibition) entry was “inactive”.

In the case of `O=C(/C=C/c1ccco1)NC(=S)N1CCCCC1`, the normalized B-score (activity score, 25-100; higher = stronger inhibition) result is “inactive”.

Regarding `COc1ccc(-n2c(C)cc(C(=O)COC(=O)c3cc(OC)c(OC)cc3NC(=O)c3cccs3)c2C)cc1`, the normalized B-score (activity score, 25-100; higher = stronger inhibition) result is “inactive”.

Regarding `CC1CCCCN1CCCNC(=O)Cn1ncc2c([nH]c3ccccc32)c1=O` (configuration not stated), the normalized B-score (activity score, 25-100; higher = stronger inhibition) result is “inactive”.

`Cc1nc(SCC(=O)N2CC(=O)Nc3ccccc32)c2c(C)c(C)sc2n1`: the normalized B-score (activity score, 25-100; higher = stronger inhibition) entry is “inactive”.

As to `Cc1ccc(N2C(=O)S/C(=C/c3cn(C)c4ccccc34)C2=O)cc1`, the normalized B-score (activity score, 25-100; higher = stronger inhibition) was 25 (active).

For the compound `Cc1cc(=O)oc2cc(OCC3CC(c4ccccc4Cl)=NO3)ccc12` (configuration not stated), the normalized B-score (activity score, 25-100; higher = stronger inhibition) entry was “inactive”.

As for `Cc1cc(OC(=O)c2ccc(Cl)cc2)cc(=O)n1C`, the normalized B-score (activity score, 25-100; higher = stronger inhibition) result is “inactive”.

With `Cc1ccc(CNC(=O)C2CCCN2C(=O)NCc2ccccc2)cc1` (configuration not stated), the normalized B-score (activity score, 25-100; higher = stronger inhibition) result was “inactive”.

Consider `COc1ccccc1CNC(=O)CSc1nc(=O)n(Cc2ccncc2)c2c1CCC2`, for which the normalized B-score (activity score, 25-100; higher = stronger inhibition) entry is “inactive”.

Consider `O=C(Nc1ncc([N+](=O)[O-])s1)C1COc2ccccc2O1` (configuration not stated), for which the normalized B-score (activity score, 25-100; higher = stronger inhibition) is 25 (active).

On to `COc1cc(N2C(=O)CC3(CCCC3)CC2=O)cc(OC)c1OC`, for which the normalized B-score (activity score, 25-100; higher = stronger inhibition) entry was “inactive”.

Take `CCN(Cc1ccccc1)C(=O)CN1C(=S)NC(C)(C)CC1C` (configuration not stated): the normalized B-score (activity score, 25-100; higher = stronger inhibition) result is “inactive”.

In the case of `Cc1ccc(Cc2nnc(SCC(=O)Nc3ccc(C)cc3C)[nH]c2=O)cc1`, the normalized B-score (activity score, 25-100; higher = stronger inhibition) result was “inactive”.

On to `COc1cc(NC(=O)c2ccccc2NS(=O)(=O)c2ccc(Cl)s2)cc(OC)c1`, for which the normalized B-score (activity score, 25-100; higher = stronger inhibition) is 100 (active).

Consider `COCCCNC(=O)c1ccc(CNS(=O)(=O)c2ccc(NC(C)=O)cc2)cc1`, for which the normalized B-score (activity score, 25-100; higher = stronger inhibition) result was “inactive”.

`COC(=O)Cc1ccc(N(Cc2ccccc2F)S(=O)(=O)c2ccc(Br)cc2)cc1`: the normalized B-score (activity score, 25-100; higher = stronger inhibition) entry was “inactive”.

As to `CS(=O)(=O)c1ccccc1C(=O)Nc1ccc2sccc2c1`, the normalized B-score (activity score, 25-100; higher = stronger inhibition) result was “inactive”.

For the compound `Cc1onc(-c2ccccc2)c1C(=O)NNC(=S)NC(=O)c1ccc(F)cc1`, the normalized B-score (activity score, 25-100; higher = stronger inhibition) result was “inactive”.

Consider `O=C(N/N=C/c1cccc2cccnc12)[C@H]1C[C@@H]1c1ccccc1`, for which the normalized B-score (activity score, 25-100; higher = stronger inhibition) entry is “inactive”.

Turning to `COc1ccc(-n2ncc3c2CC(C)(C)CC3NC(=O)CCc2c(C)nn(C)c2C)cc1` (configuration not stated), the normalized B-score (activity score, 25-100; higher = stronger inhibition) entry was “inactive”.

`Cc1ccc(-n2[nH]c(C)c(/C=N/N3C(=O)c4cccc5cccc(c45)C3=O)c2=O)cc1`: the normalized B-score (activity score, 25-100; higher = stronger inhibition) was 100 (active).

For the compound `S=C(NCC1CCCO1)N1CCN(c2ccc(Cl)c(Cl)c2)CC1` (configuration not stated), the normalized B-score (activity score, 25-100; higher = stronger inhibition) is 100 (active).

`CCSc1nnc(-c2cc3c(s2)-c2ccccc2CC3)o1`: the normalized B-score (activity score, 25-100; higher = stronger inhibition) entry is “inactive”.

For `CN(C)c1ccc(-c2nnc(-c3cccnc3)o2)cc1`, the normalized B-score (activity score, 25-100; higher = stronger inhibition) entry was “inactive”.

As to `CCOC(=O)C(Sc1ncc(C#N)c(N)n1)C(C)C` (configuration not stated), the normalized B-score (activity score, 25-100; higher = stronger inhibition) was 100 (active).

For the compound `O=C(N/N=C/c1cc(Br)c(O)c([N+](=O)[O-])c1)C(O)(c1ccccc1)c1ccccc1`, the normalized B-score (activity score, 25-100; higher = stronger inhibition) result was “inactive”.

Turning to `O=C(CSc1nnnn1-c1ccc(O)cc1)c1ccc(F)cc1`, the normalized B-score (activity score, 25-100; higher = stronger inhibition) entry is “inactive”.

Take `Cc1ccc(C(=O)CSc2ccccc2C(=O)O)cc1`: the normalized B-score (activity score, 25-100; higher = stronger inhibition) result is “inactive”.

Consider `O=c1ccc2cc(S(=O)(=O)NCCCc3ccccc3)ccc2[nH]1`, for which the normalized B-score (activity score, 25-100; higher = stronger inhibition) result is “inactive”.

For `O=C(Cn1cnc2ccccc2c1=O)Nc1cccc(S(=O)(=O)N2CCCCC2)c1`, the normalized B-score (activity score, 25-100; higher = stronger inhibition) entry is “inactive”.

As to `Cc1cc(C)c(S(=O)(=O)N2CCOCC2)cc1C`, the normalized B-score (activity score, 25-100; higher = stronger inhibition) entry was “inactive”.

With `COc1ccccc1Oc1ccc(S(=O)(=O)Nc2cccnc2)cc1`, the normalized B-score (activity score, 25-100; higher = stronger inhibition) result was “inactive”.
